Compound activity deposited in PubChem BioAssay by National Center for Advancing Translational Sciences (NCATS).
An excerpt weighted towards active compounds, which were near 2.8% of everything screened.
IP6K1 inh = Primary qHTS assay for small molecule inhibitors of Inositol hexaphosphate kinase 1 (IP6K1); Inositol hexakisphosphate kinase 1 (Homo sapiens), Q92551; IP6K1 kinase, ADP-Glo luminescence, 2 h; hits give low values; activity change, % (series mostly up to about 58 µM); actives 0.81% (n = 140,000); in the data active = activity change below about -25%; also: % is scaled to controls: 0 for no effect and ±100 for the full control effect
Target sequence (Q92551 whole entry, looked up): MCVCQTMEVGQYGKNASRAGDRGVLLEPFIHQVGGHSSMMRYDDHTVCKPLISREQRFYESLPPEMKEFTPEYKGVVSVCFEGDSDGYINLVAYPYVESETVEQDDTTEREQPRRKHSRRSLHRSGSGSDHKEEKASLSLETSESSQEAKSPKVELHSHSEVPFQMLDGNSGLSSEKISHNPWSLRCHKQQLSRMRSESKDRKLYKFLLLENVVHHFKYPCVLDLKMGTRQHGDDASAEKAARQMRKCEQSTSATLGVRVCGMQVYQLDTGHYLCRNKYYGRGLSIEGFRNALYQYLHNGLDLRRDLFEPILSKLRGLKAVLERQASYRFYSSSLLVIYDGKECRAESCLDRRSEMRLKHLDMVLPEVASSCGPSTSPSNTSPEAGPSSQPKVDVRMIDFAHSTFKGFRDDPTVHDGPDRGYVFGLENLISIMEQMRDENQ
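ADP-Glo luminescence measures ADP made by human IP6K1 during a 2 h RT reaction with ATP/IP6 (mix at 1.3 mM/130 uM); top library doses 57.5 and 19.1 uM final.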
KDM5B inhibitor = Primary screen for KDM5B Histone Demethylases FDH-coupled qHTS | Lysine-specific demethylase 5B (Homo sapiens), Q9UGL1 | KDM5B demethylase, FDH-coupled NADH fluorescence (FDH is formaldehyde dehydrogenase) | Potency, µM (doses to about 57.7 µM), hits mostly inhibitors | actives 2.6% (n = 220,000) | AID 1347165, 2019; active = well fitted inhibition curve with a large enough effect; inconclusive = small, poorly fitted or top-dose-only effect; inactive = no such curve, though single readings can be large or run the other way; also: potency is read from the fitted curve at half-maximal effect; 0% is about no effect; nearly all actives have a fitted effect of over 70% in size
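Measured: NADH fluorescence change, 30 min, RT. System: KDM5BΔAP 200 nM final, H3K4me3 peptide, α-KG, Fe(II), ascorbate, NAD⁺ plus FDH, pH 7.5 HEPES. Compounds: titrated, 10 min pre-incubation with enzyme.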
The depositor's hits bear a star; i = inactive; u = inconclusive; x = not tested or not shown.

SMILES	IP6K1 inh	KDM5B inhibitor
O=C(c1cnccn1)N1C[C@@H]2OCC(=O)N(CC3CCCCC3)[C@@H]2C1	16	u
COCCNC(=O)[C@@H]1C[C@H](Oc2cccnc2)CN1C(=O)c1n[nH]c2ccccc12	5	x
COc1ccc(OC)c(CNC(=O)CN(C(=O)C2=C(C)OCCS2)c2ccc(Cl)cc2)c1	x	i
COc1ccc(CNC(=O)N2CCOc3ccc(N(C)C)cc3C2)cc1	0	x
COc1ccccc1CN1Cc2cc(NC(=O)c3ccc(Cl)cc3)ccc2OC(C)C1=O (configuration not stated)	-11	u
COc1ccc(-n2cc(CN3CCC(O)CC3)c(-c3cccc(F)c3)n2)cc1	13	28µM*
COCCN[C@@H]1C[C@@H]2c3[nH]c4ccccc4c3C[C@@H](C(=O)OC)N2[C@H](c2ccc(Cl)c(F)c2)C1	2	u
Cn1ncc2c(C(=O)NCC#N)cc(-c3ccccc3F)nc21	14	x
COc1cccc(-c2cccc(C(=O)N3CCCC3C(=O)NCc3cccc(F)c3)c2)c1 (configuration not stated)	-5	x
CC(=O)NC1(C)CCCN(Cc2cccc(-c3ccccc3)c2)C1 (configuration not stated)	21	i
COc1ncccc1-c1cc2c(ccn2Cc2ccncc2)c(N2CCOCC2)n1	0	7.9µM*
O=C(Cc1ccccc1)Nc1ccc(N2CCOCC2)c(Br)c1	x	i
O=C(NCC(F)(F)F)C1CCCN1C(=O)c1cccc(-c2cccnc2)c1 (configuration not stated)	-10	x
O=C(NCc1cccs1)C1CCCN(c2ccnc3ccnn23)C1 (configuration not stated)	12	x
Cc1cccc(C(=O)NCc2nnc(SCC(=O)NC3CCCCC3)n2-c2ccccc2)c1	x	i
COc1ccccc1N1CCN(C(=O)c2c3c(nc4ccccc24)C(=O)N(C2CCCCC2)C3)CC1	0	i
CN(c1ccccc1)c1ccc2nnc(-c3cc(C(=O)NCCc4ccccc4)ccn3)n2n1	-15	u
O=C(Nc1cccc(C(F)(F)F)c1)c1nc2c(o1)CCN(Cc1nccs1)CC2	-1	i
Cc1cc(Br)ccc1NC(=O)CSc1nc2cc([N+](=O)[O-])ccc2o1	x	i
CCOC(=O)[C@@H]1CN([S+](=O)([O-])Cc2ccccc2)[C@H]2c3cccc(F)c3O[C@@H]12	10	x
COCCN(CC1CC1)C(=O)c1ccc2nc(-c3ccc(F)cc3)cn2c1	17	25µM*
COc1ccccc1CN1CCc2nc(C(=O)Nc3cccc(C(F)(F)F)c3)oc2CC1	14	35µM*
Cc1ccc(C(=O)N2CCc3cn(C)c4cccc(c34)C2)cc1	-3	u
COc1ccccc1Nc1ccnc(N2CCN(C(=O)c3ccccc3Cl)CC2)n1	14	x
CN(C)CCCOCC1(C)COc2ccc(C(=O)Nc3cccc(Cl)c3)cc2N1 (configuration not stated)	-1	32µM*
SMILES	IP6K1 inh	KDM5B inhibitor
O=C(c1ccc2nnc(-c3cccc(OC(F)(F)F)c3)n2c1)N1CCCC1	21	x
CC(=O)Nc1cccc(-c2cnc3n[nH]c(-c4sccc4C)c3n2)c1	2	i
COc1ccc(-c2cc(C(=O)N3CCC(Cc4ccccc4)CC3)c3cnn(C)c3n2)cc1	-15	x
CCN(Cc1ccccc1)C(=O)c1cc2c(N3CCCC3)nc(C)cn2n1	-1	25µM*
Cc1ccc(C(=O)NC2CCN(c3cc(-c4ccccc4)[nH]n3)CC2)s1	15	u
Cc1cnc2c(S(=O)(=O)N3CCCCC3C(N)=O)cccc2c1 (configuration not stated)	x	i
O=C1c2cc(N3CCOCC3)nc(-c3cnc4[nH]ccc4c3)c2CN1CC1CC1	-20	13µM*
O=C(NC1CCN(c2nnc3ccccn23)CC1)c1ccc(Cl)s1	6	25µM*
Cc1nn(-c2ccccc2)c2c1C(C(C)C)N(C1CCN(C(=O)N(C)C)CC1)C2=O (configuration not stated)	16	x
Cc1ccc2c(C(=O)N3CCCCCC3)cc(NC(=O)C3CC3)cc2n1	-2	28µM*
CN(C)S(=O)(=O)N1CCc2c(nc3cc(-c4ccccc4)[nH]n3c2=O)C1	22	22µM*
COc1ccc(-c2ccc3c(c2)C(=O)N2CCN(C(=O)NC4CCCCC4)C[C@@H]2C(=O)N3)cc1	2	u
CCC1CC(=O)NC(SC)=C1C#N (configuration not stated)	x	i
O=C(NCCN1CCCCC1)C1(CCO)CCN(c2ncccn2)C1 (configuration not stated)	-8	25µM*
COc1cccc(CNC(=O)c2cc(-c3ccsc3)c3nncn3n2)c1	-5	x
Cn1c(=O)c2c(ncn2CCC(=O)Nc2ccccc2)n(C)c1=O	x	i
C[C@@H](N[C@H]1CCCC[C@@H]1NC(=O)c1ccc(Cl)cc1)c1cccc2ccccc12	27	x
Cc1noc(C)c1-c1cc2c(cc(C)n2CCN(C)C)c(-c2cccnc2)n1	-3	32µM*
COc1ccc(OC2CCN(C(C)=O)CC2)c(C(=O)NC(C)Cc2cccnc2)c1 (configuration not stated)	10	u
COc1ccc(-c2noc([C@@H]3CCCN3C(=O)Cc3ccc(C)cc3)n2)cc1OC	0	32µM*
CS(=O)(=O)N1CCCC(C(=O)NCCc2cccnc2)CCNC(=O)CC1 (configuration not stated)	-3	i
COc1cccc(CNC(=O)Cn2cccc2-c2nc(-c3ccc4c(c3)OCO4)no2)c1	21	28µM*
CCOCCn1cnc(-c2ccccc2)c1-c1ccccc1OCC(N)=O	8	i
CS(=O)(=O)NCCc1ccc(CC2CCN(C(=O)CC3CCCC3)CC2)cc1	12	x
O[C@H]1[C@H](NCc2ccncc2)[C@H]2CO[C@H](O2)[C@@H]1N1CCN(c2ccccc2)CC1	-4	22µM*
SMILES	IP6K1 inh	KDM5B inhibitor
CC(C)(C)c1ccc(CCC2OCC(C[N+]3(C)CCCCC3)O2)cc1 (configuration not stated)	x	i
Cc1ccccc1-c1[nH]nc2ncc(-c3cnn(C)c3)nc12	17	32µM*
COc1ccc(CN(C)C(=O)Cn2nc(C(=O)O)c3ccccc3c2=O)cc1	x	i
CCOc1ccc(Cn2c(CNS(=O)(=O)c3ccc(CC)cc3)nc3cccnc32)cc1	-22	u
O=C(NCCCN1CCCc2ccccc21)c1ccc(N2CC3CC(C2)[C@H]2CCCC(=O)N2C3)nc1 (some centres not stated)	18	u
CCOCC1(C)COc2ccc(C(=O)Nc3cccc(OC)c3)cc2N1 (configuration not stated)	-2	32µM*
CCn1c(=O)c2ccccc2n(CC(=O)Nc2cnc3ccccc3c2)c1=O	x	i
COc1ccc(-c2cc3c(ccn3C(C)C)c(C(=O)NCc3c(C)cc(C)[nH]c3=O)n2)cc1	7	25µM*
COCCNC(=O)c1nc2nc(-c3ccccc3)c(Cl)cc2n1C	2	40µM*
c1ccc(CNc2nc(-c3ccccn3)nc3ccccc23)cc1	x	i
Cc1noc(-c2cccc(F)c2)c1C(=O)NCCc1cccc(Cl)c1	-3	i
COc1ccc(-c2c(C(=O)NCCCc3ccccc3)nc3sccn23)cc1	4	x
CN(Cc1cnn(C)c1)c1ccc(-c2nc(COc3ccccc3)no2)cn1	-9	i
